In the supplement of paper PMC8047044:
Several values for one entry are separate records, joined by “and”; a condition that tells them apart may be missing. Identical values can stand only once. Counter-ions that a name gives are not always drawn. ± gives the standard deviation of the averaged measurements.

Key:
[1] = tested on: Neuro-2a; assay: neurite formation score, plate-normalized to DMSO control mean 5.04 (score (0-8 scale)); higher = more or longer neurites; conditions: 1 µM
Experimental: (§1)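 Neuro-2a mouse neuroblastoma cells in PLL-coated 96-well plates were pre-treated for 1 h in DMEM(+) with each kinase inhibitor at 1 µM, then switched to serum-free DMEM(-) with inhibitor to induce neurite outgrowth and fixed about 2-3 h later. Three blinded observers scored neurite formation from 0 (no neurites) to 8 (long neurites on almost all cells).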

[2] = tested on: Neuro-2a; assay: as above; conditions: 0.1 µM
Experimental: as §1, with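 “at 0.1” for “at 1”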

SMILES | neurite formation score [1] | neurite formation score [2]
CCN1C(=CC(C)=O)Sc2ccc(OC)cc21 | 4.96 | 4.92
CCS(=O)(=O)Nc1ccc2[nH]c(O)c(C(=Nc3ccc(CN4CCCCC4)cc3)c3ccccc3)c2c1 [Hesperadin] | 1.02 | 3.92
O=c1ncn2nc(Sc3ccc(F)cc3F)ccc2c1-c1c(Cl)cccc1Cl | 4.29 | 4.92
CS(=O)(=O)CCNCc1ccc(-c2ccc3ncnc(Nc4ccc(OCc5cccc(F)c5)c(Cl)c4)c3c2)o1 [Lapatinib] | 4.24 | 4.88
CCOc1ccn(-c2ccc(F)cc2)c(=O)c1C(=O)Nc1ccc(Oc2ccnc(N)c2Cl)c(F)c1 | 5.24 | 4.21
COc1cc(-c2cc(-c3cccc(O)c3)cnc2N)cc(OC)c1OC | 3.88 | 4.08
Cc1nc(Nc2n[nH]c3c2CN(C(=O)N[C@H](CN(C)C)c2ccccc2)C3(C)C)c2sccc2n1 | 4.02 | 4.92
COc1cc2ncnc(Nc3ccc(F)c(Cl)c3)c2cc1NC(=O)/C=C/CN1CCCCC1 | 4.9 | 4.88
C=CC(=O)Nc1cccc(Nc2nc(Nc3ccc(OCCOC)cc3)ncc2F)c1 | 4.91 | 4.71
COc1ccc(S(=O)(=O)N(C(C)=O)c2ccccc2/C=C/c2cc[n+]([O-])cc2)cc1 | 0.569 | 3.54
O=c1cc(N2CCOCC2)oc2c(-c3ccccc3)cccc12 | 5.24 | 4.21
NC(=O)c1ncn([C@@H]2O[C@H](CO)[C@@H](O)[C@H]2O)c1N | 4.57 | 5.54
CCCNC(=O)Nc1ccc(Oc2ncnc3cc(OC)c(OC)cc23)cc1Cl | 5.57 | 5.54
CNc1nc(Nc2ccc(C(=O)N3CCOCC3)cc2OC)ncc1Cl | 4.96 | 4.58
CN(C)CCSSCCNC(=O)C1CCN(C(=O)CSc2ccc(Cl)cc2)CC1 | 3.63 | 4.58
CN(C[C@@H]1COCCO1)S(=O)(=O)Nc1ccc2ccc3ncc(-c4cnn(C)c4)cc3c(=O)c2c1 | 5.29 | 4.25
Cc1ccccc1-n1c(Cn2nc(-c3cccc(O)c3)c3c(N)ncnc32)nc2cccc(C)c2c1=O | 4.88 | 4.75
C=CC(=O)Nc1ccc2ncnc(Nc3cccc(Br)c3)c2c1 | 4.24 | 3.71
C[C@@]1(C(=O)Nc2ccc(F)nc2)CCCN1c1nc(Nc2cc(C3CC3)n[nH]2)c2cccn2n1 | 4.57 | 4.38
CCOc1cc(N2CCC(O)CC2)ccc1Nc1ncc2c(n1)N(C)c1ccccc1C(=O)N2C | 4.69 | 4.92
COc1cc2c(c(OC)c1OC)-c1c(cc3c(c1OC)OCO3)CC(C)C(C)C2 (centres undefined) [Schizandrin B] | 4.88 | 5.08

SMILES | neurite formation score [1] | neurite formation score [2]
NC(=O)c1cnc(N[C@@H]2CCCC[C@@H]2N)nc1Nc1cccc(-n2nccn2)c1 | 4.36 | 4.92
CN(C)Cc1cccc(N=C(c2ccccc2)c2c(O)[nH]c3cc(C(N)=O)ccc23)c1 | 4.24 | 4.54
Cc1ccc(NC(=O)c2ccc(CN3CCN(C)CC3)cc2)cc1Nc1nccc(-c2cccnc2)n1 [Imatinib Mesylate (STI571)] | 4.91 | 4.71
Nc1cc(N)c(N)cc1N [FAK Inhibitor 14] | 4.54 | 4.08
Nc1ncnc2c1c(-c1cccc(OCc3ccccc3)c1)cn2C1CC(CN2CCC2)C1 (centres undefined) | 3.24 | 4.71
CCOc1cc2ncc(C#N)c(Nc3ccc(OCc4ccccn4)c(Cl)c3)c2cc1NC(=O)/C=C/CN(C)C [Neratinib (HKI-272)] | 3.47 | 5.09
Cc1nc(Nc2ncc(C(=O)Nc3c(C)cccc3Cl)s2)cc(N2CCN(CCO)CC2)n1 | 1.57 | 2.38
C[C@@H]1COCCN1c1cc(C2(S(C)(=O)=O)CC2)nc(-c2cccc3[nH]ccc23)n1 | 4.57 | 4.71
O=C(Nc1nc2cccc(-c3ccc(CN4CCS(=O)(=O)CC4)cc3)n2n1)C1CC1 | 4.88 ± 0.58 | 5 ± 0.35
CC1(COc2ccc3c(c2)ncn3-c2ccc3cccc(N4CCC(N)CC4)c3n2)COC1 | 3.57 | 4.21
c1ccc2c(-c3cnn4cc(-c5ccc(N6CCNCC6)cc5)cnc34)ccnc2c1 | 5.14 and 4.47 | 2.42 and 4.42
Cc1nc(N)sc1-c1ccnc(Nc2ccc(N3CCOCC3)cc2)n1 | 4.69 | 4.58
CN1CCN(c2ccc(C(=O)Nc3n[nH]c4ccc(Cc5cc(F)cc(F)c5)cc34)c(NC3CCOCC3)c2)CC1 [Entrectinib] | 2.54 | 0.751
O=C(CCCCCCC(=O)Nc1ccc(I)cc1)NO [4-iodo-SAHA] | 5.21 | 4.42
CN(C)c1ccc(-c2nc3ncc(Cl)c(N4CCN(CC(=O)Nc5nccs5)CC4)c3[nH]2)cc1 | 3.8 | 4.09
OCCn1cc(-c2ccc3c(c2)CC/C3=N\O)c(-c2ccncc2)n1 | 3.69 | 4.58
CCN(CC)CCCCNc1ncc2cc(-c3cc(OC)cc(OC)c3)c(NC(=O)NC(C)(C)C)nc2n1 | 4.24 | 5.21
N#CCNC(=O)c1ccc(-c2ccnc(Nc3ccc(N4CCOCC4)cc3)n2)cc1 [CYT387 sulfate salt] | 4.69 | 4.92
CC(=O)Nc1cccc(-n2c(=O)n(C3CC3)c(=O)c3c(Nc4ccc(I)cc4F)n(C)c(=O)c(C)c32)c1 [Trametinib DMSO solvate] | 5.02 | 4.92
O=C(O)c1ccc(Nc2ncc3c(n2)-c2ccc(Cl)cc2C(c2c(F)cccc2F)=NC3)cc1 | 3.47 | 2.76
COc1ccc(-c2ccc3ncc4c(c3c2)n(-c2ccc(N3CCNCC3)c(C(F)(F)F)c2)c(=O)n4C)cn1 | 4.29 | 4.92
